Assay outcomes: PubChem, National Center for Advancing Translational Sciences (NCATS)
Most compounds without a hit are left out; they make up all but 7.5% or so of the library.
ELG1 genotox: genotoxicity induction in ELG1-luciferase HEK293T cells; HEK293T ELG1-luciferase reporter, luminescence, 16 h; Potency, µM (highest dose often 46 µM), for the others: at the top dose activity change, positive = activation, hits mostly activators; 330,000 tested, 1.3% active; note: % of control where 0% means no effect; nearly all actives have a fitted effect of over 60% in size
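Genotoxicity was scored as increased ELG1-luciferase reporter signal, measured by ONE-Glo luminescence (30 min, room temperature). Compound or vehicle exposure of the HEK293T reporter cells lasted 16 hr at 37°C.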
NPC1 promoter act: NPC1 promoter activation. AID 485313. 320,000 tested, 2.4% active. Huh7 NPC1 promoter luciferase reporter, 24 h. Potency, µM (series often up to 9.22 µM), for the others: top-dose activation, most hits filed as activators; note: % of control where 0% means no effect; nearly all actives have a fitted effect of over 60% in size
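In 1536-well qHTS, Huh7 cells harboring an NPC1 promoter–luciferase construct received compound for 24 h; activation was quantified by luminescence following luciferase reagent addition.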
FLuc modulator: firefly luciferase modulation, counter-screen for miR-21 project; P08659; purified FLuc, Km substrates, luminescence inhibition; Potency, µM (top dose mostly 57.5 µM), inactives show top-dose activity change, negative = inhibition, actives largely listed as inhibitors; 360,000 tested, 6.9% active; AID 588342;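 note: plate controls were vehicle for no effect and reference inhibitor for full effect; nearly all actives have a fitted effect of over 55% in size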
Target sequence (P08659 whole entry, looked up): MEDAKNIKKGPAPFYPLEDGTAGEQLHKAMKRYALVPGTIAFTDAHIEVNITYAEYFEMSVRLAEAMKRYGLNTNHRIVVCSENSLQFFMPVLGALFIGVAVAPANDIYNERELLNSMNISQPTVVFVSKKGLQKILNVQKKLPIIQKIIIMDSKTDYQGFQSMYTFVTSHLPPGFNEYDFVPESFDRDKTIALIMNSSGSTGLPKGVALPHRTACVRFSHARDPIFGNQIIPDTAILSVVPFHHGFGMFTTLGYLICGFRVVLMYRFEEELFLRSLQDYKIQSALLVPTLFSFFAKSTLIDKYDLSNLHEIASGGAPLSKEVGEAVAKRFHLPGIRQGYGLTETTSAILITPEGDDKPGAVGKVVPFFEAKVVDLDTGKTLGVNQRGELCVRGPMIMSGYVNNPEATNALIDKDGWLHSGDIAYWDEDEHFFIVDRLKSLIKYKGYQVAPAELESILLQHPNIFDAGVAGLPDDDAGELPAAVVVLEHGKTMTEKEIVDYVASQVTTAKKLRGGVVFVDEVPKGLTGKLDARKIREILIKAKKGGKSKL
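Biochemical qHTS of compounds, final roughly 60 µM downward over six points, against 10 nM purified firefly luciferase using Km concentrations of substrates (10 uM D-luciferin, 10 uM ATP) in Tris acetate pH 7.5 buffer; luminescence output.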
Rab9 prom act: activators of Rab9 promoter. Potency, µM (titrated, usually from 9.22 µM), for inactives: at the highest dose activation, negative = inhibition, most hits filed as activators. 320,000 tested, 2.8% active. Huh7 Rab9 promoter-luciferase reporter, luminescence, 24 h; note: % of control where 0% means no effect; nearly all actives have a fitted effect of over 60% in size
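Huh7 cells stably carrying a Rab9 promoter-luciferase reporter, 1500 cells per well in OP-MEM I with 10% FBS, treated with compound 24 hours at 37C. Luciferase activity read by luminescence after 10 minutes with Amplite reagent.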
SMN2 splice up: enhancers of SMN2 splice variant expression | HEK293 SMN2-luciferase splicing reporter, luminescence, 30-36 h | Potency, µM (top dose mostly 46.1 µM), without a hit: at the highest dose activity change, positive = activation, hits mostly activators | 210,000 tested, 2.8% active | AID 1458; note: % of control where 0% means no effect; nearly all actives have a fitted effect of over 55% in size
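qHTS luciferase splicing reporter: luminescence rises when SMN2 exon 7 is included in transfected HEK293 cells. Compound exposure lasted 30-36 h at 37C, with 4.5 mM final sodium butyrate as control, followed by a ONE-Glo read.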
An asterisk follows results filed as active; u = inconclusive; x = not tested or not shown; [ ] = another dose, or the depositor's remark. Calls come from the whole dose curve; as a rule, active = well fitted curve in the direction sought with a large enough effect; inconclusive = small, poorly fitted or top-dose-only effect, or another doubt; inactive = no such curve, though single readings can be large; an effect the other way counts as inactive or inconclusive. Potency is the fitted concentration of half-maximal effect.

SMILES | ELG1 genotox | NPC1 promoter act | FLuc modulator | Rab9 prom act | SMN2 splice up
COc1ccc(OCC(=O)N(C)Cc2ccccc2)cc1 | 6% | -6% | -1% | 7% | 1%
NS(=O)(=O)c1cc2c(cc1Cl)N[C@H](Cc1ccccc1)NS2(=O)=O | x | x | x | x | -6%[9.22 µM]
COc1ccc(/C=C/C(=O)NC(=S)NNC(=O)c2ccco2)cc1 | 1% | -8% | -15% | -2% | -1%
C=CCc1cccc(Cl)c1OCCCNC1CCCC1 | -9% | -3% | 0% | -12% | x
C=CCn1c(SCC(=O)NNC(=S)Nc2ccccc2)nnc1-c1ccccc1 | 4% | -6% | -1% | -1% | x
CCOc1ccc2nc(SCc3ccccc3C#N)sc2c1 | u | 3.2µM* | 7.6µM* | 2.5µM* | 11µM*
COc1cccc(NC(=O)c2ccc3snnc3c2)c1 | 16% | u | 19µM* | u | u
Cn1c(/C=C/c2ccccc2)nc2ccccc2c1=O | 5% | u | u | u | x
Cc1ccc(C(=O)Nc2nc(C)c(C(=O)Nc3ccc4c(c3)CCC4)s2)cc1 | 18µM* | -13% | 15µM* | -4% | 5.6µM*
CCOc1ccc(NC(=O)Nc2ccccc2SC)cc1 | u | 4µM* | 2.7µM* | u | x
CCOC(=O)c1c(CN2CCCCC2)n(C)c2cc(Br)c(O)cc12 | -3% | -2% | 0% | 1% | -6%
S=c1[nH]nc(-c2cc(-c3ccccc3)n[nH]2)n1/N=C/C=C/c1ccccc1 | 3% | -1% | 6.7µM* | 1% | x
O=C(Nc1ccc(N2CCOCC2)c(Cl)c1)c1cccc(-n2cnnc2)c1 | 2% | 0% | u | 8% | x
O=C(Nc1nnc(-c2ccc(Br)cc2)o1)c1ccco1 | 6% | 22% | 2.7µM* | u | x
CCn1ccnc1CNC(=O)c1cc(COc2ccc(F)cc2F)on1 | -4% | 0% | -8% | -3% | x
Cc1ccc(N2C(=O)[C@@H]3CSC(c4ccc(F)cc4)N3C2=O)cc1 (some centres not stated) | x | x | -10% | x | -4%
N/C(=N\OC(=O)c1cccc2ccccc12)c1cccnc1 | u | 20% | 12µM* | 28% | x
Cc1cc(NS(=O)(=O)c2ccc(NC(=O)COc3ccc(Br)cc3C)cc2)no1 | x | x | 21µM* | x | -11%
CCCCCC(=O)Nc1ccc(C2C(=O)c3ccccc3C2=O)cc1 | u | 2.8µM* | 2.7µM* | 2.2µM* | x
CC(=O)Nc1ccc(NC(=O)CCc2nc3sc4c(c3c(=O)[nH]2)CCCC4)cc1 | 0% | 6% | u | 0% | x
Cc1cc(C(=O)COC(=O)CNC(=O)c2ccco2)c(C)n1Cc1ccco1 | 0% | 2% | u | -5% | 17%
Cc1ccc(Nc2nc(C(=O)N3CCC(C(=O)NC(C)C)CC3)cs2)cc1 | 0% | -4% | -5% | 2% | x
CC(C)(C)OC(=O)N/N=C/c1cccc([N+](=O)[O-])c1 | u | 2.5µM* | 6µM* | 3.2µM* | 11µM*
Cc1c(CCC(=O)O)c(=O)oc2cc(OCc3ccccc3Br)ccc12 | -3% | -4% | u | -3% | x
COc1cc(SC)ccc1C(=O)Nc1ccccn1 | u | 0.79µM* | 0.48µM* | 0.79µM* | x
SMILES | ELG1 genotox | NPC1 promoter act | FLuc modulator | Rab9 prom act | SMN2 splice up
Nc1c(-c2ccc(Cl)cc2)cnn1-c1cccc([N+](=O)[O-])c1 | 15% | 29% | 15µM* | u | -4%
O=C(CSc1n[nH]c(-c2ccc(F)cc2)n1)N1CCN(c2ccc(F)cc2)CC1 | x | x | -4% | x | x
CCc1ccc(/C=C2\Oc3ccc(C(=O)OC)cc3C2=O)cc1 | 12% | 29% | u | u | u
CN(C)S(=O)(=O)c1ccc2nc(NC(=O)c3cccs3)sc2c1 | 2.3µM* | 1.4µM* | 1.2µM* | 0.89µM* | 11µM*
Nc1c(C(=O)Nc2ccc3c(c2)OCCO3)nnn1Cc1ccccc1Cl | 17% | 2.8µM* | u | 2.2µM* | x
Clc1cccc(N/N=C/c2ccc(N3CCOCC3)cc2)c1 | 15% | u | 13µM* | u | u
CCOC(=O)c1c(O)cc(OC)cc1CCc1ccccc1 | 0% | x | x | x | x
C=CCNc1nc(NCc2ccccc2)c(C#N)c2c1CN(C)CC2 | -3% | -5% | 1% | 2% | 22µM*
O=C(Nc1ccc(OCC(=O)N2CCC(Cc3ccccc3)CC2)cc1)c1ccco1 | -1% | 2% | 27µM* | -6% | -12%
